The record followed here is PubChem BioAssay (Tox21).

Several values for one entry are separate records, joined by “and”; a condition that tells them apart may be missing. Identical values can stand only once. Values without a mark were called inactive. Inconclusive results are not listed. Activity calls are given as the source filed them. Unless noted, the call rests on the fitted dose curve; in most records, active means well fitted curve in the direction sought with a large enough effect in the repeat runs; inconclusive means weak or mixed curves; inactive means no such curve, though single readings can be large; an effect the other way counts as inactive or inconclusive.

Experiment [1] in a line: qHTS assay to identify small molecule antagonists of the glucocorticoid receptor (GR) signaling pathway - cell viability counter screen (AID 720693). Further: nearly all actives have a fitted effect of over 55% in size. Further: potency means the concentration at half of the fitted maximal effect.
A short description of experiment [2]: qHTS assay for identifying genotoxic compounds that show differential cytotoxicity against isogenic chicken DT40 cell lines with known DNA damage response pathways - wild type cell line (AID 743012). Further: nearly all actives have a fitted effect of over 60% in size. Further: potency means the concentration at half of the fitted maximal effect. In a few lines:
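Endpoint: CellTiter-Glo luminescence, 30 min RT. Cells: wild type DT40, 300/well. Exposure: compounds in DMSO, 40 h, 37 C/5% CO2, after ~0.5 h pre-incubation.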

The nature of experiment [3]: qHTS assay for identifying genotoxic compounds that show differential cytotoxicity against isogenic chicken DT40 cell lines with known DNA damage response pathways - Rev3 mutant cell line (AID 743014). Further: nearly all actives have a fitted effect of over 55% in size. Further: potency means the concentration at half of the fitted maximal effect.
Experiment [4] is described as follows: qHTS assay to identify small molecule antagonists of the androgen receptor (AR) signaling pathway - cell viability counter screen (AID 743033; further: nearly all actives have a fitted effect of over 45% in size; further: potency means the concentration at half of the fitted maximal effect). Background: qHTS replaces the single test concentration by a dilution series.
In experiment [5] the target is Androgen receptor (Homo sapiens) (UniProt P10275). Briefly: qHTS assay to identify small molecule agonists of the androgen receptor (AR) signaling pathway (AID 743036; active means well fitted activation curve with a large enough effect in the signal ratio in the repeat runs, with a control signal flat, not every such curve was filed as active; the % refers to the signal ratio). The procedure, abridged: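 Activation was read as beta-lactamase FRET signal from LiveBLAzer B/G substrate, added for 2 h at room temperature. Before that, GeneBLAzer AR-UAS-bla GripTite (HEK293) cells had 16 h compound exposure at 37C.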
Sequence of Androgen receptor (Homo sapiens) (P10275 whole entry, looked up): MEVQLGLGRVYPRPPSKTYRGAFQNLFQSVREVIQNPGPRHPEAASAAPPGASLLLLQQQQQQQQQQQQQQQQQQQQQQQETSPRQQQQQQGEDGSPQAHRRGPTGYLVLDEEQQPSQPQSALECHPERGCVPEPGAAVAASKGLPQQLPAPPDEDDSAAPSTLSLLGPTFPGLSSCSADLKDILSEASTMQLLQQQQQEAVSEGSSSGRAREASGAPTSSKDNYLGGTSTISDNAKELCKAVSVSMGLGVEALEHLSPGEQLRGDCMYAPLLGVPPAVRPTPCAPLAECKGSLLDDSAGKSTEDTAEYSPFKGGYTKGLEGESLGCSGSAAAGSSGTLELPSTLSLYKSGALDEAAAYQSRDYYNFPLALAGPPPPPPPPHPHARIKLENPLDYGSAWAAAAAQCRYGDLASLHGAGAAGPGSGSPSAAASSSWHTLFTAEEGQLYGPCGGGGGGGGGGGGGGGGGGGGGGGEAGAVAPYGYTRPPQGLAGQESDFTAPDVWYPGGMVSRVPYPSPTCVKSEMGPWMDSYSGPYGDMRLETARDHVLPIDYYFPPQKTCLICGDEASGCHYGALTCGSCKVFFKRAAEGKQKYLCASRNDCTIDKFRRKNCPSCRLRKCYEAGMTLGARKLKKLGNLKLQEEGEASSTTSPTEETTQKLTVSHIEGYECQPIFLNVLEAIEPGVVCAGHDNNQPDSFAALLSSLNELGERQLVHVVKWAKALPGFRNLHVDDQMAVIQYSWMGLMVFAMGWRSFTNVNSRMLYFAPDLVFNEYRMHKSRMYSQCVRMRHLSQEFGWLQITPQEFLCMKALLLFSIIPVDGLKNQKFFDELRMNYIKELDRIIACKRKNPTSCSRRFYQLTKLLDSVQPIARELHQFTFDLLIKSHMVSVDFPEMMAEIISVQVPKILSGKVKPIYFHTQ

For experiment [6] the target is unchanged. Briefly: qHTS assay to identify small molecule agonists of the androgen receptor (AR) signaling pathway using the MDA cell line (AID 743040; further: nearly all actives have a fitted effect of over 20% in size; further: potency means the concentration at half of the fitted maximal effect). Particulars: MDA-kb2 AR-luc cells, MMTV luciferase, 16 h; activity change: at 70.3 µM (top of the series), active compounds read high. The procedure, abridged:
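Stable MMTV-luciferase reporter in MDA-kb2 cells; note the promoter carries GR as well as AR response elements. 16 h compound treatment, 37C, 0% CO2; ONE-Glo luminescence endpoint.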

For experiment [7] the target is unchanged. Briefly: qHTS assay to identify small molecule antagonists of the androgen receptor (AR) signaling pathway using the MDA cell line (AID 743042; further: nearly all actives have a fitted effect of over 55% in size). The procedure, abridged:
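Antagonist mode: compounds plus R1881 agonist added to MDA-kb2 AR-luc cells, incubated 16 h at 37C. Luciferase reporter luminescence quantified, with multiplexed CellTiter-Fluor readout for cell viability.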

Experiment [8] in a line: qHTS assay to identify small molecule antagonists of the androgen receptor (AR) signaling pathway using the MDA cell line - cell viability counter screen (AID 743041; further: nearly all actives have a fitted effect of over 45% in size; further: potency means the concentration at half of the fitted maximal effect). In a few lines: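 Using the breast carcinoma line MDA-kb2 AR-luc, test chemicals were co-incubated with R1881 for 16 h; CellTiter-Fluor reagent, added at 15.5 h, provided a fluorescence measure of live cells.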

Experiment [9] is described as follows: qHTS assay for identifying genotoxic compounds that show differential cytotoxicity against isogenic chicken DT40 cell lines with known DNA damage response pathways - Rad54/Ku70 mutant cell line (AID 743015). Further: nearly all actives have a fitted effect of over 60% in size. Further: potency means the concentration at half of the fitted maximal effect.
The target of experiment [10] is Androgen receptor (Homo sapiens) (UniProt P10275). The experiment in a line: qHTS assay to identify small molecule antagonists of the androgen receptor (AR) signaling pathway (AID 743035; active means well fitted inhibition curve with a large enough effect in the signal ratio in the repeat runs, not every such curve was filed as active; the % refers to the signal ratio). In a few lines:
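R1881 agonist challenge of a HEK293 UAS-beta-lactamase AR reporter line in the presence of compound (16 h, 37C); signal taken as FRET fluorescence after 2 h with LiveBLAzer B/G substrate at room temperature.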
On the % scale 0 is the no-effect control and ±100 the full control effect.

For `CN1C(=O)CN=C(c2ccccc2)c2cc([N+](=O)[O-])ccc21`, the Potency entry in experiment [1], in [2], in [3], in experiment [4], in [5] and in experiment [7] was “inactive” throughout. In addition, in [6], the Potency is 1.88 µM (active).

For `C1CS1`, the Potency result in experiment [1], in experiment [2], in experiment [3], in [4] and in experiment [8] was “inactive” in each case.

Turning to `N#CC(C#N)=Cc1ccc(O)c(O)c1`, the Potency result in experiment [1], in experiment [4], in experiment [6] and in experiment [7] was “inactive” in each case. Besides, the Potency was 13.3 µM (active) in experiment [2] and 26.6 µM (active) in experiment [3].

`O=C(Cc1ccccc1)OCCc1ccccc1`: the Potency result in [1], in experiment [4] and in experiment [8] was “inactive” each time. Moreover, the Potency is 68.6 µM (active) in [2] and 61.1 µM (active) in [9].

Consider `CN1CC[C@]23c4c5ccc(O)c4O[C@H]2[C@@H](O)CC[C@H]3[C@H]1C5`, for which the Potency entry in experiment [1], in [2], in [9] and in experiment [8] was “inactive” in each case.

`Cc1cnc(C2=NC(C)(C(C)C)C(=O)N2)c(C(=O)O)c1` (stereo not drawn): the Potency result in experiment [1], in experiment [2], in experiment [3], in [10], in experiment [5] and in experiment [6] was “inactive” in each case. Also, the Potency result in experiment [8] and in experiment [7] was “inactive” throughout.

In the case of `CN(C)C(=O)Nc1cccc(OC(=O)NC(C)(C)C)c1`, the Potency result in experiment [1], in experiment [2], in experiment [9] and in experiment [8] was “inactive” each time.

On to `CCOC(=O)C1OC1(C)c1ccccc1` (stereo not drawn), for which the Potency entry in experiment [1], in [2], in [3], in [4] and in [8] was “inactive” in each case.

`CC(Cl)C(=O)O` (stereo not drawn): the Potency result in [1], in experiment [2], in experiment [3], in experiment [10], in experiment [5] and in experiment [6] was “inactive” throughout. For the same compound, in experiment [7], the Potency result was “inactive”.

`C[C@H]1O[C@H](OC2[C@@H](O)[C@@H](O)C(O)[C@H](O)[C@H]2O)[C@@H](N)C[C@@H]1N=C(N)C(=O)O` (stereo partly drawn): the Potency result in experiment [1], in experiment [2], in experiment [3], in experiment [4] and in [8] was “inactive” each time.

As to `CCCCCCCCCCCCN=C(N)N`, the values for the viability change, negative = cytotoxic in [1] and in experiment [8] were -13.6% [at 3.15 µM] and -10.3% [at 3.79 µM], respectively. Further, the Potency in experiment [2] was 0.845 µM (active); in experiment [3], 1.89 µM (active).

Consider `CCNC(=O)NC(=O)/C(C#N)=N/OC`, for which the Potency entry in experiment [1], in experiment [2], in experiment [3], in [4] and in experiment [8] was “inactive” each time.

For `SCc1ccccc1`, the Potency result in experiment [1], in experiment [2], in experiment [3] and in experiment [8] was “inactive” each time.

`c1ccc2c(c1)sc1ccccc12`: the Potency result in experiment [1], in [2], in [9] and in experiment [4] was “inactive” in each case.

`CCCN(CCOc1c(Cl)cc(Cl)cc1Cl)C(=O)n1ccnc1`: the Potency result in [1] and in experiment [8] was “inactive” each time. The Potency is 27.3 µM (active) in [2]; 31.3 µM (active) and 30.6 µM (active) in experiment [3]; 25.1 µM (active) in experiment [4].

Consider `ClCc1ccccc1Cl`, for which the Potency entry in experiment [1], in experiment [2], in experiment [3], in experiment [10], in experiment [6] and in experiment [8] was “inactive” each time. Moreover, the Potency entry in [7] was “inactive”.

For the compound `CCCCCCCCCCCCCCCl`, the Potency result in [1], in experiment [2], in [3], in experiment [4] and in [8] was “inactive” throughout.

As for `Oc1cccc(Cl)c1`, the Potency entry in experiment [1], in experiment [2], in experiment [3], in [4] and in [8] was “inactive” in each case.

Turning to `CC(C)CCCCCCCOC(=O)c1ccccc1C(=O)OCCCCCCCC(C)C`, the Potency entry in [1], in experiment [2], in [9] and in [8] was “inactive” each time.

Take `CC1(C)CC(=O)CC(C)(C)N1[O]`: the Potency result in experiment [1], in [2], in [3], in [4] and in [8] was “inactive” in each case.

With `O=[N+]([O-])c1cc(Cl)c(Cl)cc1Cl`, the Potency entry in experiment [1], in [2], in experiment [3] and in experiment [8] was “inactive” each time.

For `COc1cc(C[C@@H](C)N)c(OC)cc1Br`, the Potency result in experiment [1], in experiment [4] and in experiment [8] was “inactive” throughout. In addition, the Potency in experiment [2] was 70.4 µM (active).

Turning to `CC(C)(C)CC(C)(C)c1ccc(O)cc1`, the Potency was 24.5 µM (active) in experiment [1]; 23.7 µM (active) and 12.2 µM (active) in experiment [2]; 11.9 µM (active) and 19.3 µM (active) in experiment [3]. For the same compound, the Potency result in [4], in experiment [6] and in experiment [7] was “inactive” each time.

Take `CC(C)c1ccc(NC(=O)N(C)C)cc1`: the Potency entry in experiment [1], in experiment [2] and in experiment [8] was “inactive” each time. Also, the Potency in experiment [3] was 68.5 µM (active).

Regarding `CCCCCBr`, the Potency entry in [1], in [2], in experiment [3], in [10], in experiment [5] and in experiment [6] was “inactive” in each case. In addition, the Potency entry in [8] and in experiment [7] was “inactive” throughout.

Consider `COC1CC(=C(c2cccs2)c2cccs2)C[N+](C)(C)C1` (stereo not drawn), for which the Potency entry in experiment [1] and in experiment [4] was “inactive” each time. The figures for the Potency in experiment [2] and in [9] were 23.7 µM (active) and 29.8 µM (active), respectively.

Consider `O=C(CCl)CCl`, for which the Potency entry in experiment [1], in [4] and in [8] was “inactive” throughout. The Potency in [2] is 0.864 µM (active); in experiment [3], 0.273 µM (active).

For `O=C1c2ccccc2C(=O)N1SC(Cl)(Cl)Cl`, the Potency in experiment [1] was 17.1 µM (active) and 13.8 µM (active); in [2] it was 603 nM (active) and 154 nM (active); in [3], 67.6 nM (active) and 109 nM (active); in [4] it was 2.71 µM (active) and 3.09 µM (active); in [8], 21.7 µM (active).

As to `CCC(C)Cl` (stereo not drawn), the Potency entry in [1], in [2], in experiment [3] and in [8] was “inactive” throughout.

Take `O=C(N/N=C/c1ccc([N+](=O)[O-])o1)c1cc([N+](=O)[O-])cc([N+](=O)[O-])c1O`: the Potency result in experiment [1], in [2] and in experiment [9] was “inactive” throughout.

For the compound `CCOP(=S)(OCC)Oc1ccc(S(C)=O)cc1` (stereo not drawn), the Potency result in experiment [1], in experiment [4] and in [8] was “inactive” throughout.

`O=C(O)C(F)(F)C(F)(F)C(F)(F)C(F)(F)C(F)(F)F`: the Potency entry in experiment [1], in [2], in [4] and in experiment [8] was “inactive” in each case.
